# The campaign covered roughly 69,000 compounds. About 1,000 (1.4%) showed an effect of 50% or more. The full list was thinned out, with strong results kept by preference.
# Tested on: Leishmania donovani
# Experiment: Leishmania intramacrophage assay
# Format: functional, organism-based
# Design: scale not given: in the data most compounds retested in dose-response had high values
structure (smiles),measurement,setting,value
Cc1nc(CN(C)C2CCN(Cc3ccc(C(N)=O)cc3)C2)no1 (configuration not stated),Percent Effect,30 µM,31.74%
Cc1cccc(S(=O)(=O)NC(=O)CN(C)Cc2ccccc2)c1,Percent Effect,"30.3 µM, […]",14.38%
Cc1ccccc1[C@@H]1CN(Cc2ccc(C(F)(F)F)nc2)C[C@H]1C(=O)O,Percent Effect,"30.3 µM, […]",13.27%
Fc1ccc(OCCNC2CCN(Cc3ccncc3)CC2)c(F)c1,Percent Effect,"30.3 µM, […]",39.31%
Fc1ccc(OCCNC2CCN(Cc3ccccn3)CC2)c(F)c1,Percent Effect,"30.3 µM, […]",52.55%
N#Cc1ccc(NC2CCN(Cc3ccccn3)CC2)c(F)c1,Percent Effect,"30.3 µM, […]",-12.41%
CCN1CCN(CC(O)c2ccc(OC(F)(F)F)cc2)CC1 (configuration not stated),Percent Effect,"30 µM, 30.03 µM",18.61%
O=C1CC2(CCN(C(=O)C3CCCCC3)C2)Nc2ccccc2N1 (configuration not stated),Percent Effect,"30.3 µM, […]",29.44%
Cc1nc(CO[C@H]2CN(C(=O)c3cnoc3C)[C@@H]3COC[C@H]23)cs1.O=C(O)C(F)(F)F,Percent Effect,"30.3 µM, […]",6.994%
CCOCC(O)CN1CCN(C(=O)c2cc(C)ccc2F)CC1 (configuration not stated),Percent Effect,30 µM,-8.817%
COCCOCC(=O)NC(C#N)c1cccc(Cl)c1Cl (configuration not stated),Percent Effect,"30.3 µM, […]",-18.55%
CCOCC1c2c(ncn2C(C)C)CCN1C(=O)C1CC1 (configuration not stated),Percent Effect,"30.3 µM, […]",23.55%
c1cc(-c2ccc3c(c2)C2(CC3)CCN(c3nncs3)CC2)ccn1,Percent Effect,"30.3 µM, […]",59.16%
c1cc(-c2ccc3c(c2)CCC32CCN(c3nncs3)CC2)co1,Percent Effect,"30.3 µM, […]",-6.512%
CN(C)CC(=O)N1CCC2(CCc3ccc(-c4ccncc4)cc32)CC1.O=C(O)C(F)(F)F.O=C(O)C(F)(F)F,Percent Effect,"30.3 µM, […]",33.01%
Cc1ccc2c(c1)C1(CC2)CCN(c2nncs2)CC1,Percent Effect,"30 µM, 30.03 µM",8.524%
O=C(O)C(F)(F)F.c1cncc(-c2ccc3c(c2)C2(CC3)CCN(c3nncs3)CC2)c1,Percent Effect,"30 µM, 30.03 µM",47.88%
O=C(O)C(F)(F)F.c1cc(-c2ccc3c(c2)CCC32CCN(c3nncs3)CC2)ccn1,Percent Effect,"30.3 µM, […]",73.19%
Cc1ccccc1CCC1CCCN(C(=O)Cc2cc(=O)[nH]c(N)n2)C1 (configuration not stated),Percent Effect,"30.3 µM, […]",-48.51%
Cc1ccsc1CNCCCOc1ccccn1,Percent Effect,"30.3 µM, […]",-17.78%
CCCc1noc(C2CC(=O)N(Cc3ccccc3)C2)n1 (configuration not stated),Percent Effect,"30.3 µM, […]",62.8%
Cc1ccc(CC(=O)NCC(O)c2ccc(Cl)cc2Cl)cn1 (configuration not stated),Percent Effect,"30.3 µM, […]",-16.89%
CSCCC(O)C(=O)N1CCC(OCc2cccnc2)CC1 (configuration not stated),Percent Effect,"30.3 µM, […]",-15.88%
CC(=O)c1cccc(OCCCC(=O)N(C)Cc2cnn(C)c2)c1,Percent Effect,"30.3 µM, […]",-2.967%
COCCc1noc(C2CCN(S(=O)(=O)c3cccs3)CC2)n1,Percent Effect,"30.3 µM, […]",57.18%
O=C(c1cccnc1)N1CCC2(CNS(=O)(=O)c3cnccc3O2)C1 (configuration not stated),Percent Effect,"30.3 µM, […]",9.418%
COc1cccc(Nc2nc(C3CCNCC3)c3ccccn23)c1.Cl,Percent Effect,"30.3 µM, […]",-2.973%
O=c1cc(N2CCc3ccccc3C2)cnn1CCC1CCOC1 (configuration not stated),Percent Effect,"30.3 µM, […]",44.37%
Cc1cc(C(=O)NCc2cccnc2N2CCCC(O)C2)c(C)o1 (configuration not stated),Percent Effect,"30.3 µM, […]",26.29%
COc1ccc(C(=O)C2CCCN(c3cnccn3)C2)c(C)c1 (configuration not stated),Percent Effect,"30.3 µM, […]",7.713%
COc1ccc(C(=O)C2CCCN(c3cc(OC)ncn3)C2)c(C)c1 (configuration not stated),Percent Effect,"30.3 µM, […]",27.19%
CCc1nc(C)cc(N2CCCC(C(=O)c3ccc(OC)cc3C)C2)n1 (configuration not stated),Percent Effect,"30.3 µM, […]",50.79%
COc1cc(C#N)ccc1OC12CCCN(CC1)C2 (configuration not stated),Percent Effect,"30.3 µM, […]",20.92%
O=C(NC1CCOCC1)c1cccc(C2CCCNC2)c1 (configuration not stated),Percent Effect,"30.3 µM, […]",-13.02%
Cc1nccn1CCN(C)c1nc(-c2ccc(Cl)cc2)nc2c1CNC2,Percent Effect,"30.3 µM, […]",51.4%
O=C1CO[C@H]2CN(Cc3ccc(F)c(F)c3)C[C@H]2N1,Percent Effect,"30.3 µM, […]",13.71%
O=C1CC(c2cccnc2)c2c(c(C(=O)O)cn2-c2ccc(Cl)cc2)N1 (configuration not stated),Percent Effect,"30.3 µM, […]",19.15%
COC(=O)CN(C(=O)c1ccco1)c1cccc(F)c1,Percent Effect,"30.3 µM, […]",-4.639%
CCN(CCO)C(=O)c1cc(Cn2c(C)nc3ccccc32)[nH]n1,Percent Effect,"30.3 µM, […]",22.11%
CO[C@@H]1CCN(C(=O)c2cc(C)on2)C[C@@H]1Cc1ccccc1,Percent Effect,"30.3 µM, […]",52.23%
CCc1nnc2n1CCN(C(=O)c1ccc(-c3ccco3)[nH]c1=O)C2,Percent Effect,30 µM,4.718%
COc1ccc(OC)c(Nc2nc3c(C)nn(C)c3c(=O)n2C)c1,Percent Effect,"30.3 µM, […]",46.31%
CN(C)CC1(O)CCCN(c2noc(-c3ccccc3)n2)CC1 (configuration not stated),Percent Effect,"30.3 µM, […]",2.473%
O=C(Nc1cc(C(F)(F)F)c[nH]c1=O)C1CCCO1 (configuration not stated),Percent Effect,"30.3 µM, […]",65.61%
O=C(C(C1CC1)C1CC1)N1CCC(n2ccnn2)CC1,Percent Effect,"30.3 µM, […]",12.14%
COCCN1CC[C@@H]2OC[C@H](C(=O)N(C)Cc3ccccn3)C[C@@H]2C1,Percent Effect,"30.3 µM, […]",34.37%
OC(CNCCn1cccn1)c1cccc(Br)c1 (configuration not stated),Percent Effect,30 µM,1.273%
Cc1ccc(C(=O)N(CC2CCCO2)c2ccncc2)o1 (configuration not stated),Percent Effect,"30.3 µM, […]",23.81%
N#Cc1cnc2c(F)cc(F)cc2c1NC1CCN(CC(N)=O)CC1,Percent Effect,"30.3 µM, […]",54.87%
Cc1nc(CN2CCCC2c2[nH]ncc2C(=O)N(C)C)cs1 (configuration not stated),Percent Effect,"30.3 µM, […]",17.56%
CCN1C(=O)[C@H]2CN(Cc3cccnc3)C[C@H]2C12CCN(C(C)=O)CC2,Percent Effect,"30.3 µM, […]",4.627%
O=C(O)C(F)(F)F.O=C(c1ccno1)N1CCO[C@@H]2CC(COCc3ccccn3)C[C@H]21 (some centres not stated),Percent Effect,"30.3 µM, […]",6.888%
CO[C@H]1[C@@H]2CC[C@H]1CN(c1nc(C)nc3ccsc13)C2,Percent Effect,"30.3 µM, […]",34.92%
CC(=O)Nc1nc(CNc2ccccc2CCC(F)(F)F)cs1,Percent Effect,"30.3 µM, […]",-4.538%
CCOC(=O)c1ccc(NC(=O)c2cc3c([nH]c2=O)CCCC3)cc1,Percent Effect,"30.3 µM, […]",34.55%
CCCc1noc(C2CC(=O)N(C(C)(C)C)C2)n1 (configuration not stated),Percent Effect,"30.3 µM, […]",13.52%
Cl.c1ccc(CCNc2cccc(C3CCCNC3)n2)cc1 (configuration not stated),Percent Effect,"30.3 µM, […]",71.14%
CCO[C@H]1CO[C@@]2(CCN(Cc3ccc4c(c3)OCO4)C2)C1.O=C(O)C(F)(F)F,Percent Effect,"30.3 µM, […]",9.141%
O=C(NCCc1ccc(F)cc1)C1CN(C(=O)Cn2cncn2)C1,Percent Effect,"30.3 µM, […]",19.84%
CCc1nc2n(n1)CCCC2NC(=O)Nc1cc(OC)ccc1C (configuration not stated),Percent Effect,"30.3 µM, […]",6.976%
COc1ccc(C(=O)C2CCCN(c3nccc(N)n3)C2)c(C)c1 (configuration not stated),Percent Effect,"30.3 µM, […]",44.3%
COc1ccc(C(=O)C2CCCN(c3cc(N)ncn3)C2)c(C)c1 (configuration not stated),Percent Effect,"30.3 µM, […]",55.56%

# Reference: ChEMBL document CHEMBL3988442, “University of Dundee, Small-Polar-MMV Screening Library” (2021)
